The text below walks through data of PubChem BioAssay AID1347383 (Zoeller Lab, School of Medicine, Boston University, 2020).

Each structure is given as a SMILES string. The source made the active and inactive calls.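 How the source made its calls: active means cell survival after UV exposure 2 SD above solvent-only control wells at 10 µM, confirmed on one or two repeats; inactive means the rest.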

This test is described as follows: protection of CHO cells from pyrene-fatty acid UV killing, primary screen, phospholipid biosynthesis inhibitor project, ZR-82 cells, Analyticon library, screen 2 (AID 1347383).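 Further: survival reflects blocked phospholipid synthesis cutting uptake of the phototoxic fatty acid; compound and fatty acid exposure 3 h then viability read next day.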 To be noted: ZR-82 CHO cells, CellTiter Blue, at 10 µM, peroxisome-deficient CHO-K1 variant, with DGAT-1, DGAT-2 and ACAT inhibitors.
Take `CC(C)CNC(=O)/C=C/C=C/Cc1cccs1`: the outcome was inactive.
The result for `COc1c(O)ccc2c1C(=O)c1ccccc1C2=O` reads “inactive”; that for `O=C1C(c2[nH]c3ccccc3c2O)=Nc2ccccc21`, “inactive”; that for `CC(=O)c1c(O)cc(O)c(C/C=C(\C)CCC=C(C)C)c1O`, “inactive”.
As for `COc1cc(/C=C/C(=O)O)cc(OC)c1OC`, the entry is “inactive”; as for `COC(=O)CCC(=O)OC[C@]1(C)CCC[C@@]2(C)C3CC[C@]4(C)C=CC3(CCC12)C4` (stereo not given in full), “inactive”.
Turning to `CC(=O)OC1C(=O)C2C3OCC4=C3[C@@](C)(CC[C@@H]4O)CC[C@]2(C)[C@H]1C(C)C` (stereo not given in full), the result was inactive.
For the molecule `CC1=CC2C3C(C(C)=C4C3[C@@](C)(O)CC[C@H]3[C@H](C)C(=O)O[C@H]43)C13C2[C@@](C)(O)CC[C@H]1[C@H](C)C(=O)O[C@@H]13` (stereo not given in full), the result was inactive.
The result for `CCC1C(=O)O[C@]23C=C[C@@H]4C(C(=O)O)=CO[C@H](OC12)[C@@H]43` (stereo not given in full) reads “inactive”.
Take `CC(=O)C(C)C(O)C(C)c1ccc(CO)cc1/C=C/CO` (stereo not given): the call was inactive.
As for `CC(=O)O[C@H]1C[C@@]2(C)[C@@H](CC[C@H]3[C@@]4(C)C=CC(=O)[C@@H](C)[C@@H]4[C@H](O)C(=O)[C@@]32C)/C1=C(/CCC=C(C)C)C(=O)O`, the entry is “inactive”.
For `C=C(C)[C@@H]1CC[C@]2(COC(C)=O)CC[C@]3(C)[C@H](CC[C@@H]4[C@@]5(C)CC[C@H](OC(C)=O)C(C)(C)[C@@H]5CC[C@]43C)[C@@H]12`, the call was inactive.
As for `O=c1ccc2ccc(O[C@@H]3O[C@H](CO)[C@@H](O)[C@H](O)[C@H]3O)cc2o1`, the entry is “inactive”.
Take `CC1CCC2(C(=O)O)CCC3(C)C(C=CC4C5(C)CC(O)C(O)C6(C)COC(CC43C)C65)C2C1(C)O` (stereo not given): the result was inactive.
As for `CC(C)c1ccc2c(c1)CCC1C(C)(C(=O)O)CCCC21C` (stereo not given), the entry is “inactive”; as for `CCCCCC1=C(CO)C(O)C(O)CC1=O` (stereo not given), “inactive”; as for `COc1ccc(-c2coc3cc(O)ccc3c2=O)cc1`, “inactive”.
With `C[C@]1(C=O)[C@H]2CC[C@]3(C)O[C@@]14C(=O)c1cc(O)ccc1C(=O)C4=C[C@@H]23`, the molecule was classed as inactive.
In the case of `C[C@@H]1O[C@@H](Oc2c(-c3ccc(O)c(O)c3)oc3cc(O)cc(O)c3c2=O)[C@H](O)[C@H](O)[C@H]1O`, the molecule was called inactive.
For the molecule `O=C(O)c1ccc(CO)o1`, the molecule was called inactive.
The result for `COc1cc(O)c2c(=O)c(-c3ccc(O)cc3O[C@@H]3O[C@H](CO)[C@@H](O)[C@H](O)[C@H]3O)coc2c1` reads “inactive”.
Turning to `CC1=C(CCCCC(=O)O)COC1=O`, the call was inactive.
As to `C=C[C@@]12COC(=O)C(=C)[C@@H]1[C@@H](O)[C@H](C(=C)C(=O)OC)[C@@H](O)C2`, the outcome was inactive.
For `O=c1[nH]c2ccccc2c(-c2cccc(O)c2)c1O`, the result was inactive.
As to `C=C(Oc1cccc(C(=O)O)c1)C(=O)O`, the outcome was inactive.
As for `CCC/C=C\CC(N)CC(=O)O` (stereo not given), the entry is “inactive”; as for `O=C1CCC(=O)NCCCCCN(O)C(=O)CCC(=O)NCCCCCN(O)C(=O)CCC(=O)NCCCCCN1`, “inactive”; as for `C=C1C[C@H](O)C[C@]2(C)CC[C@@H](C(C)(C)O)CC12` (stereo not given in full), “inactive”.
Turning to `O=C(O)CCC(=O)Cc1ccccc1`, the molecule was classed as inactive.
For the molecule `CC1=C(C)C(=O)OC(C(C)C2C(O)CC3C4C5OC5C5(O)CC=CC(=O)C5(C)C4CCC32C)C1` (stereo not given), the result was inactive.
On to `CC1(C)CC2C(O)c3cocc3CC(C)(O)C2C1` (stereo not given), for which the call was inactive.
Turning to `CC(=O)O[C@H]1C[C@@]2(C)[C@@H](CC[C@H]3[C@@]4(C)C=CC(=O)[C@@H](C)[C@@H]4[C@H](OC(C)=O)C(=O)[C@@]32C)/C1=C(\CCC=C(C)C)C(=O)O`, the result was inactive.
`CC/C=C/C=C/C1(C)OC(=O)C(C(C)=O)=C1O` (stereo not given): the molecule was called inactive.
With `OC1C(c2ccccc2)CCC(c2ccccc2)C1O` (stereo not given), the result was inactive.
In the case of `COc1cc2oc(=O)ccc2cc1[C@H]1OC(=O)[C@]2(C)OC12` (stereo not given in full), the result was inactive.
With `CO[C@@H]1C(=O)CC[C@]2(O)CO[C@H](CC=C(C)C)[C@](C)(O)[C@@]12O`, the molecule was called inactive.
For `C=C(C)[C@@H]1Cc2cc3c(cc2O1)OC[C@@]1(O)c2ccc(O)cc2O[C@@H]31`, the call was inactive.
In the case of `CCC(C)(O)C(O)C(=O)OCC1CC[N+]2([O-])CCCC12` (stereo not given), the molecule was classed as inactive.
Consider `Nc1ncnc2c1ncn2[C@@H]1O[C@H](CO)C[C@H]1O`, for which the outcome was inactive.
As for `COc1cc(C(=O)/C(C)=C(\C)C(=O)c2ccc(O)c(OC)c2)ccc1O`, the entry is “inactive”.
